Test systems include NCI-H23 lung; NCI-H226 lung; NCI-H322M lung; HOP-62 NSCLC; NCI-H460 lung; HOP-92 NSCLC; NCI-H522 lung; A549/ATCC NSCLC; 786-0 renal; COLO 205 colon; DU-145 prostate; K-562 leukemia; MALME-3M melanoma; MDA-MB-231 breast; RXF 393 renal; SF-268 CNS; SF-295 CNS; SF-539 CNS; UACC-257 melanoma; M14 melanoma.
Common to all, as to assay: NCI-60 one-dose screen, 48 h (100 = growth as untreated, 0 = no growth, -100 = all killed)
Holding throughout (settings): 10 µM unless noted

About 83,000 compounds went through this panel and 20% of them were active in at least one assay; those are over-represented in the sample as a whole.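 How to read the values: 0–100, growth inhibition (40 = 60% inhibited); 0, no net growth; -100 to 0, cell death (-40 = 40% of starting cells died; -100 = all dead).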 Values without a mark were called inactive. The source made the active and inactive calls. The calls were made as follows: active = growth percent below 10; inactive = the rest.

Take `CC(C)NCCCNC1=C(Cl)C(=O)c2ccccc2C1=O`: the growth with NCI-H23 lung is 16.3%; in the test with NCI-H226 lung it was 93.1%; in the test with NCI-H322M lung, 105%; with HOP-62 NSCLC, 98.3%; in the test on NCI-H460 lung it was 87.2%; in the test with HOP-92 NSCLC, 110%. The growth in the test on NCI-H522 lung is 91.9%; in the test with A549/ATCC NSCLC it was 81.7%; in the test on 786-0 renal, 113%; in the test on COLO 205 colon, 95.4%; in the test on DU-145 prostate it was 47.8%; in the test on K-562 leukemia it was -41.9% (active). In addition, the growth with MALME-3M melanoma is -78% (active); with MDA-MB-231 breast, 76.3%; with RXF 393 renal, 119%; in the test with SF-268 CNS it was 91.5%; with SF-295 CNS, 57.4%; with SF-539 CNS, 119%. In addition, the growth in the test on UACC-257 melanoma is 3.04% (active); in the test on M14 melanoma it was 74.3%.
For the compound `CCCCN(CCCC)C(=O)CC`, the growth in the test with NCI-H23 lung is 102%; with NCI-H226 lung, 104%; with NCI-H322M lung, 117%; in the test with HOP-62 NSCLC, 119%; in the test on NCI-H460 lung it was 108%; in the test with HOP-92 NSCLC it was 96.4%. The growth with NCI-H522 lung was 114%; in the test with A549/ATCC NSCLC, 106%; with 786-0 renal, 102%; in the test with COLO 205 colon, 119%; with DU-145 prostate, 112%; in the test on K-562 leukemia, 101%. The growth in the test on MALME-3M melanoma was 124%; with MDA-MB-231 breast, 114%; with RXF 393 renal, 128%; in the test on SF-268 CNS it was 105%; in the test on SF-295 CNS, 109%; in the test with SF-539 CNS, 112%. The growth with UACC-257 melanoma is 129%; in the test with M14 melanoma, 111%.
As to `O=C(O)COc1ccc(-c2cssc2=S)cc1`, the growth in the test with NCI-H23 lung was 102%; with NCI-H226 lung, 99.1%; with NCI-H322M lung, 104%; with HOP-62 NSCLC, 104%; in the test on NCI-H460 lung, 113%; with HOP-92 NSCLC, 111%. Further, the growth in the test on NCI-H522 lung was 85.6%; with A549/ATCC NSCLC it was 97.6%; in the test on 786-0 renal it was 101%; in the test with COLO 205 colon, 109%; in the test on DU-145 prostate, 120%; in the test with K-562 leukemia, 115%. The growth is 97% with MALME-3M melanoma; 110% with MDA-MB-231 breast; 107% in the test on RXF 393 renal; 105% in the test with SF-268 CNS; 97.3% with SF-295 CNS; 96.3% in the test on SF-539 CNS. Besides, the growth with UACC-257 melanoma was 94.5%; in the test with M14 melanoma it was 105%.
Consider `CC1=C(C#N)C(=O)NC(C)C1` (stereo not given), for which the growth with NCI-H23 lung was 92.8%; in the test with NCI-H226 lung, 111%; in the test on NCI-H322M lung it was 106%; with HOP-62 NSCLC, 99.4%; with NCI-H460 lung, 107%; in the test on HOP-92 NSCLC it was 83.1%. The growth is 107% in the test with NCI-H522 lung; 95.3% in the test with A549/ATCC NSCLC; 97.6% in the test on 786-0 renal; 108% with COLO 205 colon; 111% in the test with DU-145 prostate; 116% in the test with K-562 leukemia. In addition, the growth was 102% in the test on MALME-3M melanoma; 105% in the test with MDA-MB-231 breast; 107% with RXF 393 renal; 104% in the test on SF-268 CNS; 99.9% in the test with SF-295 CNS; 97.9% with SF-539 CNS. For the same compound, the growth with UACC-257 melanoma is 102%; in the test with M14 melanoma, 96.2%.
`COc1cc([N+](=O)[O-])c2ncccc2c1O`: the growth is -9.28% (active) in the test with NCI-H23 lung; 5.16% (active) in the test on NCI-H226 lung; 2.58% (active) in the test on NCI-H322M lung; 5.92% (active) in the test with HOP-62 NSCLC; 2.09% (active) in the test on NCI-H460 lung; 79.4% in the test with HOP-92 NSCLC. Further, the growth was 42.5% in the test on NCI-H522 lung; -16.5% (active) in the test on A549/ATCC NSCLC; 108% in the test with 786-0 renal; -67.8% (active) in the test with COLO 205 colon; 8.92% (active) with DU-145 prostate; 130% with K-562 leukemia. Moreover, the growth in the test with MALME-3M melanoma is -25.9% (active); in the test on MDA-MB-231 breast, 98.6%; in the test on RXF 393 renal it was 93.3%; in the test with SF-268 CNS, 88.2%; in the test on SF-295 CNS, 3.61% (active); in the test on SF-539 CNS it was 24.3%. The growth was 48% in the test with UACC-257 melanoma and -23.9% (active) with M14 melanoma.
As for `CC(=O)OC[C@]12CC[C@H]3[C@@H](C[C@H]4O[C@]45CC=CC(=O)[C@]35C)[C@]1(O)CC[C@@]2(O)[C@@](C)(O)C1CC(C)=C(C)C(=O)O1` (stereo not given in full), the growth in the test with NCI-H23 lung is -32.9% (active); in the test on NCI-H226 lung, -28.5% (active); in the test on NCI-H322M lung, -54.2% (active); in the test with HOP-62 NSCLC it was -34% (active); in the test with NCI-H460 lung, -51.3% (active); in the test on HOP-92 NSCLC it was -34.6% (active). Moreover, the growth in the test with NCI-H522 lung is -54.1% (active); in the test on A549/ATCC NSCLC, 6.23% (active); in the test with 786-0 renal, -19.6% (active); in the test on COLO 205 colon, -35.7% (active); with DU-145 prostate it was 7.44% (active); with K-562 leukemia it was 5.58% (active). Also, the growth was -58.4% (active) in the test on MALME-3M melanoma; -14.7% (active) in the test on MDA-MB-231 breast; -62.8% (active) with RXF 393 renal; -49.5% (active) with SF-268 CNS; -11.9% (active) in the test on SF-295 CNS; -42.7% (active) with SF-539 CNS. Further, the growth in the test with UACC-257 melanoma was 13.7%; in the test with M14 melanoma, 2.6% (active).
For the compound `Brc1cccc(-c2cc(-c3ccc4c(c3)OCCCO4)[nH]n2)c1`, the growth with NCI-H23 lung was 66.2% [25 µM]; with NCI-H226 lung, 72% [25 µM]; in the test on NCI-H322M lung it was 68% [25 µM]; in the test on HOP-62 NSCLC, 53% [25 µM]; in the test on NCI-H460 lung, 16% [25 µM]; with HOP-92 NSCLC it was 56.8% [25 µM]. Further, the growth in the test on NCI-H522 lung is 2.15% [25 µM] (active); with A549/ATCC NSCLC, 44.4% [25 µM]; in the test with 786-0 renal, 85.2% [25 µM]; in the test with COLO 205 colon, 36.3% [25 µM]; with DU-145 prostate it was 69.3% [25 µM]; with K-562 leukemia it was 17.4% [25 µM]. Moreover, the growth in the test on MALME-3M melanoma is 52.9% [25 µM]; in the test with MDA-MB-231 breast it was 49.4% [25 µM]; in the test on RXF 393 renal it was 82.4% [25 µM]; in the test with SF-268 CNS, 68.8% [25 µM]; in the test with SF-295 CNS it was 62.3% [25 µM]; in the test on SF-539 CNS, 77.1% [25 µM]. For the same compound, the growth with UACC-257 melanoma was 96.7% [25 µM]; with M14 melanoma it was 49.6% [25 µM].
In the case of `Clc1cc(Cl)c2nc(-c3ccc(-c4ccc(/C=N/NC5=NCCN5)cc4)s3)cn2c1`, the growth with NCI-H23 lung was 94.1%; with NCI-H226 lung, 89.5%; in the test with NCI-H322M lung, 99.1%; in the test with HOP-62 NSCLC it was 88.9%; with NCI-H460 lung it was 98.8%; in the test on HOP-92 NSCLC, 14.5%. Also, the growth with NCI-H522 lung was 103%; in the test on A549/ATCC NSCLC it was 87.7%; with 786-0 renal, 88.5%; in the test on COLO 205 colon, 93.7%; with DU-145 prostate it was 87.4%; in the test on K-562 leukemia it was 3.66% (active). For the same compound, the growth in the test with MALME-3M melanoma is 74.9%; in the test on MDA-MB-231 breast it was 73.9%; with RXF 393 renal, 81.4%; in the test with SF-268 CNS it was 86%; with SF-295 CNS, 98.3%; with SF-539 CNS, 63.5%. Also, the growth with UACC-257 melanoma was 99%; in the test with M14 melanoma, 97.8%.

Source of the values: PubChem BioAssay (NCI).
